Screens (PubChem)
VLA-4 inh = inhibition in a human VLA-4 binding assay; VLA-4 expressing cells, ligand binding flow cytometry; P13612; AID 2557; hit rate 0.2% among 330,000; inhibition, % (about 7 µM as worked out from the volumes in the protocol); in the data active means inhibition above about 50%
NRP1-CendR mod = NRP-1/CendR interaction modulation; FAM-RPARPAR peptide binding to NRP-1, fluorescence polarization; inhibition, % at 25 µM; hit rate 0.85% among 360,000; O14786; AID 602438;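 active means inhibition or corrected inhibition above about 18%, plus a signal ratio from 0.5 to 1.5, limit read from the data, passing the limit was not always enough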
APOBEC3A inh = blocks human APOBEC3A ssDNA deamination; hit rate 0.41% among 330,000; P31941; inhibition, % at 20 µM; recombinant A3A, FAM/TAMRA ssDNA deamination fluorescence; AID 493011;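 active means at least 40% inhibition at 20 µM here, with at most 30% in a related deaminase screen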;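 further: plate controls were A3A with DMSO for no effect and wells lacking A3A enzyme for full effect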
Target sequence (P31941 whole entry, looked up): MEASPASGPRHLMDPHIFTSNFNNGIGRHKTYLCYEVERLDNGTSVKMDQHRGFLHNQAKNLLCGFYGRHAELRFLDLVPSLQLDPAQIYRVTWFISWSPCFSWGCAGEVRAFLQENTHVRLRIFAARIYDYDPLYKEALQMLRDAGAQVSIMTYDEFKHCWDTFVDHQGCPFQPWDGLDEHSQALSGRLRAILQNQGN
beta cell repl = induces beta-cell replication in MIN6 cells. MIN6 cells proliferation, ATPlite luminescence, 48 h; cells starved in 0.2% serum; 100% = growth in 10% serum. proliferation, % at 10 µM. hit rate 0.29% among 330,000. AID 2380;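 active means compounds whose signal lies at least 3.5 SD above the mean of all wells on their plate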;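 further: 0% = DMSO-treated cells in low-serum medium and 100% = 10% serum control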
A3G deaminase = APOBEC3G (human) deaminase inhibition | inhibition, % at 20 µM | hit rate 0.28% among 330,000 | Q9HC16 | recombinant A3G, ssDNA deamination FAM/TAMRA fluorescence;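 active means inhibition of at least 40% at 20 µM, with no more than 30% in the related APOBEC3A deaminase screen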;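 further: plate controls were DMSO wells with A3G for no effect and wells lacking A3G enzyme for full effect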
Target sequence (Q9HC16 whole entry, looked up): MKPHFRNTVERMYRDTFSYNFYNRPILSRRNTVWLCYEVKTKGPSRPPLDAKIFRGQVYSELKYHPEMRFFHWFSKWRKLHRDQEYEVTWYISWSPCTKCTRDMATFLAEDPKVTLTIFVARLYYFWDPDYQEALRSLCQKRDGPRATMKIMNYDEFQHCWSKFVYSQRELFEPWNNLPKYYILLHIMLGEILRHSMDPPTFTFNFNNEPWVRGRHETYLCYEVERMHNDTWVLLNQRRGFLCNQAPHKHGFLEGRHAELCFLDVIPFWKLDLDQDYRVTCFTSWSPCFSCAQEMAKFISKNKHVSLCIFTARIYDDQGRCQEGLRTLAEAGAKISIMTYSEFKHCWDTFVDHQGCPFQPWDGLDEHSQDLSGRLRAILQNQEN
VLA-4 allo CP = confirmation of allosteric modulators of human VLA-4 integrin; shares compounds with VLA-4 inh; U937 cells, HUTS-21 LIBS mAb binding, flow cytometry; LDV ligand present at threefold Kd; inhibition, % at 6.7 µM; hit rate 2% among 1,300; AID 2813; in the data active means inhibition above about 40%;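 further: 0% = ligand without compound and 100% = no ligand background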
Numbers without * were called inactive; x = no result given. Most compounds without a hit are left out; they make up all but 1.8% or so of the library.

SMILES	VLA-4 inh	NRP1-CendR mod	APOBEC3A inh	beta cell repl	A3G deaminase	VLA-4 allo CP
Cc1cccc(NC(=O)NNS(=O)(=O)c2ccc(F)cc2)c1	x	3	2	0	3	x
COc1ccc(OC)c(S(=O)(=O)NCC(c2ccco2)S(=O)(=O)c2ccccc2)c1 (centres undefined)	76*	-3	-3	4	-6	0
COc1ccc(C(=O)Nc2ccc3c(c2)C(=O)NC3=O)cc1	25	-4	-3	2	11	x
Cc1ccc(S(=O)(=O)N2CCC(C(=O)Nc3nnc(-c4ccco4)s3)CC2)cc1	-6	-9	1	-3	5	x
CC(C)(C)CCN1CCC(CN2CCNC(=O)C2=O)CC1	x	-1	x	x	x	x
Cc1cccc2c(CCNC(=O)c3ccc([N+](=O)[O-])cc3)c[nH]c12	68*	6	1	-3	-6	18
Cc1ccc(-c2nnn(CC(=O)O)n2)cc1	7	-1	2	-2	-1	x
CC1=NN(C(N)=S)C(=O)C1N=Nc1c(C)n(C)n(-c2ccccc2)c1=O (centres undefined)	7	3	13	-2	-4	x
Cc1ccc(-c2nn3c(C)nnc3c3ccccc23)cc1S(=O)(=O)NCCO	-6	-4	3	-2	4	1
O=C(Cc1ccccc1)Nc1cccc(N2C(=O)C=CC2=O)c1	60*	-6	x	x	x	36
Cc1ccc(S(=O)(=O)CCC(=O)OCc2ccc(S(=O)(=O)C(C)C)cc2)cc1	51*	1	0	1	-2	3
CC(C)Oc1ccc(C2NC(=O)c3ccccc3O2)cc1 (centres undefined)	7	0	3	-2	-3	x
O=C1CCCCN1CCC(=O)N1CCCC(N2CCN(c3ccccc3)CC2)C1 (centres undefined)	-108	4	-8	2	-8	x
CCSc1nnc(SCC(=O)c2c(N)n(C)c(=O)n(C)c2=O)s1	x	-41	-1	-4	-8	x
CCCCC[C@@H]1C=C(C(=O)O)[C@H](c2ccc(Cl)cc2)N1S(=O)(=O)c1ccc(C)cc1	16	-5	4	-5	2	1
Cc1cc(C)n(-c2nc3c(c(=O)[nH]c(=O)n3C)n2Cc2cccc(Br)c2)n1	54*	-6	2	-1	-1	6
Cc1cc(C)nc(-n2ncc3c2CC(C)CC3=O)n1 (centres undefined)	-8	7	-1	-2	-4	11
Cc1ccccc1-n1c(SCC(=O)N2CCN(c3ccccc3)CC2)nnc1-c1ccncc1	50*	-1	-3	-1	-9	3
Nc1cc(C(=O)OCC(=O)NCCC2=CCCCC2)ccc1Cl	-19	7	0	-1	-1	5
COc1ccc(S(=O)(=O)Nc2ccccc2OC)cc1C	7	2	1	-2	-3	x
Cc1ccc(S(=O)(=O)N2[C@@H](c3cccc(C)c3)C(C(=O)O)=C[C@H]2CC2CCCC2)cc1	9	-18	-6	-2	-8	-3
C[C@@H]1CN([C@H](C)CO)C(=O)c2cc(NC(=O)Nc3cccc4ccccc34)ccc2O[C@H]1CN(C)Cc1ccc(C(F)(F)F)cc1	3	-26	-3	-5	-4	x
N=C(N)N=Nc1c(O)[nH]c2ccc(Br)cc12	53*	1	0	5	-4	0
COc1cc(/C=C2/S/C(=N/S(=O)(=O)c3ccccc3)NC2=O)c([N+](=O)[O-])cc1OC	52*	-48	-1	2	-1	-2
OCCC1CN(Cc2cnc(-c3ccccc3)s2)CCN1C1CCCC1 (centres undefined)	43	1	-2	-3	-5	4
SMILES	VLA-4 inh	NRP1-CendR mod	APOBEC3A inh	beta cell repl	A3G deaminase	VLA-4 allo CP
CN(Cc1ccc(F)cc1)C(=O)c1cc(S(=O)(=O)N2CCCCC2)ccc1N1CCOCC1	x	14	1	-2	-6	x
CCOC(=O)c1c(C)[nH]c(C(=O)COC(=O)c2ccccn2)c1C	-10	-19	10	4	1	-5
CCOc1ccc(CN(C)C(=O)CNC(=O)c2ccc3ccccc3c2)cc1OC	17	5	1	4	4	x
N/C(=N\OC(=O)c1ccc(Cl)c(Cl)c1)c1ccccn1	-1	2	6	-6	-4	x
COc1ccc(C2(C)NC(=O)N(CC(=O)NCc3ccccc3)C2=O)cc1OC (centres undefined)	1	2	0	4	-4	x
CCC(C)N(C(=O)CSc1nc2ccc(OC)cc2[nH]1)C1CCS(=O)(=O)C1 (centres undefined)	0	-1	25	-2	-5	x
CC(=O)Nc1ccc(/C=C(\C#N)C(N)=O)cc1	-1	-1	0	-2	-4	0
NS(=O)(=O)c1cccc(NC(=O)Nc2ccccc2)c1	-7	11	5	-2	9	11
COc1ccc(S(=O)(=O)CC(=O)c2cc(C)c(O)c(C)c2)cc1	50*	4	-4	0	-10	-10
NC(=O)OCC(O)COc1ccc(Cl)cc1 (centres undefined)	57*	1	4	-1	-1	-6
CC(=O)C[C@@H](O)CC(=O)[C@H]1OC(=O)[C@H](C)CCCCc2ccccc21	28	0	-5	0	-4	x
CCOc1ccc(NC(=O)CN(C)C(=O)c2ccc(COc3ccccc3)o2)cc1OCC	54*	-4	2	-1	-5	-5
NC(=O)c1ccccc1NS(=O)(=O)c1ccc(F)cc1	5	-11	4	0	-7	0
Cc1ccc(S(=O)(=O)N2[C@@H](c3ccc4c(c3)OCO4)C(C(=O)O)=C[C@H]2CC2CCCC2)cc1	22	-4	-2	-2	-5	1
CCOc1ccc(N(CC(=O)Nc2ccc(OC)cc2)S(=O)(=O)c2c(C)[nH]c(=O)[nH]c2=O)cc1	57*	-15	-2	2	-3	0
CCOC(=O)C(NC(=O)c1cccc(Cl)c1)(Nc1nnc(C)s1)C(F)(F)F (centres undefined)	47	2	-2	-2	-2	10
Cn1c(=O)[nH]c(=O)c2c1nc(N1CCN(CCO)CC1)n2Cc1ccccc1	7	-10	-5	1	-4	x
Cc1ccc(-c2nn3c(C)nnc3c3ccccc23)cc1S(=O)(=O)NC(C)c1ccccc1 (centres undefined)	92*	5	0	-1	1	1
COC(=O)c1c(C)[nH]c(C(=O)C(C)OC(=O)c2cnc(C)cn2)c1C (centres undefined)	2	2	-3	7	-8	x
COc1ccc(C)cc1NC(=O)NCc1ccc(F)cc1	40	11	0	-4	-2	-2
CCNc1nc2c(c(=O)n(C)c(=O)n2C)n1Cc1ccc(Cl)cc1	57*	2	-3	-6	-10	5
CCOC(=O)CNS(=O)(=O)c1cc(-c2nnc(Nc3ccc4c(c3)OCO4)c3ccccc23)ccc1C	61*	7	-2	0	-10	23
O=C(CCC(=O)c1cccs1)NNC(=O)c1cccc(Cl)c1	1	-5	-1	-6	-9	x
Cc1ccc(-c2cc(C(=O)N3CCN(C4CCS(=O)(=O)C4)CC3)c3ccccc3n2)cc1 (centres undefined)	-12	8	-1	-5	-3	-11
